Experimental data as given in PubChem BioAssay.
A number with no mark means an inactive call.

Experiment: A549 lung cancer cell viability effects, profiling panel, resazurin fluorescence, 24 h, PK04 Diversity Set (AID 1171); note: test concentration not given here
Details: higher = more signal, called active from +8 up or from −8 down

| Structure (SMILES) | z-score |
| --- | --- |
| [N-]=[N+]=NCc1ccccc1[C@@H]1OC(c2ccc(OCCCO)cc2)=N[C@]1(CCS(=O)(=O)c1ccccc1)C(=O)O | -0.216 |
| CC1CC/C=C\[C@H]2OC34C=CCN(c5ccc(Cl)cc5)C(=O)[C@H]3N(C(C)CO)C(=O)[C@]4(C)C2C(=O)O1 (stereo partly specified) | 0.0378 |
| C=CC[C@]1(C(=O)N2CCCCC2)N=C(c2ccc(OCCCO)cc2)O[C@H]1c1ccccc1CN=[N+]=[N-] | 0.482 |
| COc1ccc([Si](C)(C)[C@H]2[C@H](CC(=O)N3CCC[C@H]3CO)O[C@@]3(C(=O)N(Cc4ccc(N5CCOC5=O)cc4)c4ccccc43)[C@@H]2C)cc1 | 0.0083 |
| Cc1cc(C)c(C(O)C2C=CC3C(=O)N(c4ccccc4)C(=O)C3N2Nc2ccccc2F)c(C)c1 (stereo unspecified) | 1.61 |
| CC[C@@H]1O[Si](C(C)C)(C(C)C)c2c1cc(-c1cc(C)c(OC)c(C)c1)nc2-c1ccc(Oc2ccccc2)cc1 | 1.69 |
| O[C@@H](Cc1ccccc1)[C@@H](/C=C/C1CC1)N(CC#Cc1ccccc1)Cc1ccccc1Br | 1.62 |
| COC(=O)C/C=C/C[C@]1(O)C(=O)N(C)c2ccccc21 | 0.946 |
| C=CC[C@@]1(C(=O)NCCCOC)N=C(c2ccc(OCCCO)cc2)O[C@@H]1c1ccccc1N=[N+]=[N-] | 0.2 |
| COC(=O)[C@@H]1N=C(c2ccc(OCCCO)cc2)O[C@@H]1C | -0.155 |
| CCCC=C(CCC)[C@@H](NC(=O)c1cccs1)c1ccc(C(=O)OC)cc1 | 0.902 |
